For some of these results: Entries with a potency or affinity are not part of this list.

What all share (parameters): scale not given: direction of the effect not stated beside the values
The target in test [1] is Protein translocase subunit SecA (Escherichia coli (strain K12)) (UniProt P10408). Put plainly: Assay to Identify E. coli SecA ATPase Inhibitors. Conditions: 30 µM. The class given is functional.
For test [2], the target named is T1, Ubiquitin-activating enzyme e1, putative (Leishmania donovani (strain BPK282A1)) (UniProt E9BSI1).
T1 sequence (whole entry): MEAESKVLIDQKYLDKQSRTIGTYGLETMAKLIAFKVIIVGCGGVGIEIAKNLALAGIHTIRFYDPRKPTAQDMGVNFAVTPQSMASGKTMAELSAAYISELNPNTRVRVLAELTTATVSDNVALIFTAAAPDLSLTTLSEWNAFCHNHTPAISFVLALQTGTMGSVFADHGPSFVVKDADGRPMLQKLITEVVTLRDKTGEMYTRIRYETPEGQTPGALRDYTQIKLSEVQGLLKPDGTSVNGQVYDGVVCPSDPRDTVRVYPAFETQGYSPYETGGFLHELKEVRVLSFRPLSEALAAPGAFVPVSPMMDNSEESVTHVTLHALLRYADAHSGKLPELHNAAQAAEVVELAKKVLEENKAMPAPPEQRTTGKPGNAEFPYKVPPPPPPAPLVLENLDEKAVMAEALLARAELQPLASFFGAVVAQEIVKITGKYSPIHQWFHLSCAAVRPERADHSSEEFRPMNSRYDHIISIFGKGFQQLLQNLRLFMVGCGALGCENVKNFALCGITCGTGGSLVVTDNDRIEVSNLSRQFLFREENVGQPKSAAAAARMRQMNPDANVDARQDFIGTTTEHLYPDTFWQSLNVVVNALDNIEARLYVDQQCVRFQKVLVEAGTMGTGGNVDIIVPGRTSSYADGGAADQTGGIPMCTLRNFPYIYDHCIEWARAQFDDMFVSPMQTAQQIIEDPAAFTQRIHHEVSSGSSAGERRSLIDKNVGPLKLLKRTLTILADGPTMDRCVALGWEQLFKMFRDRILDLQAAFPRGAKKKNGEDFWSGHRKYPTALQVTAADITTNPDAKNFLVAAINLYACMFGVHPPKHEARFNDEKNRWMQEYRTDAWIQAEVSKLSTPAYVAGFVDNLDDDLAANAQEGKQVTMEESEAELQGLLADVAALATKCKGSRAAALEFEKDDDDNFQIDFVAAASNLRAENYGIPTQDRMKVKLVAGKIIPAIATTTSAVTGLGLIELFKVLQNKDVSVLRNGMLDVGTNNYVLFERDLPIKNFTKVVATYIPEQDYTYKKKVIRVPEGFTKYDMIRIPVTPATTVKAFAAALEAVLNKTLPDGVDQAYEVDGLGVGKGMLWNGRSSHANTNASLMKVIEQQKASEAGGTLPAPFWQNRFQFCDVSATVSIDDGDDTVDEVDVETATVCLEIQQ
The experiment in a line: Leishmania donovani Ubiquitin Activating Enzyme (LdE1). Conditions: 30 µM. The format is functional.

Test [3] concerns the target AMP-activated protein kinase, AMPK (Homo sapiens) (UniProt P54646+O43741+P54619+Q9UGJ0+Q9Y478+Q13131+Q9UGI9). The experiment in a line: AMP-dependent Kinase enzyme assay. An in vitro enzyme assay that detects ADP turnover that is directly proportional to AMPK activity. This uses naive AMPK that is activated during the assay with MK-8722. The class given is functional. Conditions: 30 µM.

Test [4] deals with Sialic acid-binding Ig-like lectin 9 (Homo sapiens) (UniProt Q9Y336). Put plainly: Hs-Siglec9 ALPHAscreen SOP 20170721. Conditions: 10 µM.
Another test relates to Trypanosoma cruzi. Put plainly: Trypanosoma cruzi phosphomannomutase and mannose-1-phosphate guanylyltransferase assay. Conditions: 10 µM. The format is functional.
The target of test [5] is T2, Arginase-2, mitochondrial (Homo sapiens) (UniProt P78540).
T2 sequence (whole entry): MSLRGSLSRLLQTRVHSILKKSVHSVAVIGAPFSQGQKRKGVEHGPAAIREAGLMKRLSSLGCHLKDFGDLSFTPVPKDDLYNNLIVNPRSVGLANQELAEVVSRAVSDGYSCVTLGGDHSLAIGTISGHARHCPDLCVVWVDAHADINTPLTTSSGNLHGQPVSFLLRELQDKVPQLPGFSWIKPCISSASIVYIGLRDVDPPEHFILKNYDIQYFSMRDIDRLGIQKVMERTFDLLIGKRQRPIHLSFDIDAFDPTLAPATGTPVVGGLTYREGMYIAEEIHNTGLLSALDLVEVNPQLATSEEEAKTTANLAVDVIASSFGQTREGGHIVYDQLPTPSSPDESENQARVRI
Put plainly: in vitro enzyme assay to detect the production of urea directly proportional to the activity of Arginase II. Also: in the data most compounds retested in dose-response had high values. Conditions: 33.3 µM. The class given is functional.

The target of test [6] is T3, Proteasome subunit beta (Trypanosoma cruzi) (UniProt O96673).
T3 sequence (whole entry): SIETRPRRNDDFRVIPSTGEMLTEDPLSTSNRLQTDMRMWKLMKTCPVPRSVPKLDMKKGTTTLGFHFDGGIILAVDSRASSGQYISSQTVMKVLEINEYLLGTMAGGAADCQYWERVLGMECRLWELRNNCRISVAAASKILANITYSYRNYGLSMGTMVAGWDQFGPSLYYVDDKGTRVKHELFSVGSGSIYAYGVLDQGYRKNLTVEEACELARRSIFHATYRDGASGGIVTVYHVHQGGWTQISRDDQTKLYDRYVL
Put plainly: Trypanosoma cruzi proteasome chymotrypsin-like activity (TcProtChymo) assay. Also: in the data most compounds retested in dose-response had high values. The class given is functional. Conditions: 9.37 µM.

The species entered for the next test is Homo sapiens. Put plainly: To identify inhibition of the IFN signalling (Jak-Stat) pathway via expression of an eGFP reporter gene under the control of an IFN-stimulated response element (ISRE) containing MxA promoter. Conditions: 30 µM. The class given is functional. A general note: In a reporter assay the amount or activity of a reporter protein is the signal.

The target in test [7] is T4, Tyrosyl-tRNA synthetase, putative (Trypanosoma cruzi (strain CL Brener)) (UniProt Q4DSP6).
T4 sequence (whole entry): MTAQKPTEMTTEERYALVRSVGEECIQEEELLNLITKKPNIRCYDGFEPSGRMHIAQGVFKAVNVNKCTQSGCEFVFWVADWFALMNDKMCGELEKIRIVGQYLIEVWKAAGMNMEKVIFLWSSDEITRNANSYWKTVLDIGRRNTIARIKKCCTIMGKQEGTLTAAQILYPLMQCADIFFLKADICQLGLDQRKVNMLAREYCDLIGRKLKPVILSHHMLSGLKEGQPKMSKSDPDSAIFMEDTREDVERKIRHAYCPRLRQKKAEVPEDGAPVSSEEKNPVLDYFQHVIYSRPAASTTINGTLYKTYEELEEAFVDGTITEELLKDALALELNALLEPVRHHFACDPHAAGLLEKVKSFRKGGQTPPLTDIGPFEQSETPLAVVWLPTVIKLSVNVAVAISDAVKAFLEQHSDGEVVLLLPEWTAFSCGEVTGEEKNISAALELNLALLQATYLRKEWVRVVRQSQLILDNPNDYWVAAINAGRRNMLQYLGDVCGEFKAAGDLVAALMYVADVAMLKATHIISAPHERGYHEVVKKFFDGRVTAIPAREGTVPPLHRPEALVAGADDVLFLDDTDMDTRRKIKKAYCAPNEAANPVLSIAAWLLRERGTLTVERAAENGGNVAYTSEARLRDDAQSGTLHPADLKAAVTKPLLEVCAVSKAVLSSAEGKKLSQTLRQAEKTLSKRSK
The experiment in a line: Trypanosoma cruzi tyrosyl tRNA synthetase (TcYRS) _High Tyrosine SOP. Also: in the data most compounds retested in dose-response had high values. The format is functional. Conditions: 30 µM.

The target in test [8] is T4, Tyrosyl-tRNA synthetase, putative (Trypanosoma cruzi (strain CL Brener)). Put plainly: Trypanosoma cruzi tyrosyl tRNA synthetase (TcYRS) SOP. The format is functional. Conditions: 30 µM.
For test [9], the target named is Chromo domain-containing protein 1 (Saccharomyces cerevisiae (strain ATCC 204508 / S288c) (Baker's yeast)) (UniProt P32657). Put plainly: ScCHD-1 Enzyme Inhibition Assay. Also: in the data most compounds retested in dose-response had high values. Conditions: 30 µM. The format is functional.
Chain of Chromo domain-containing protein 1 (Saccharomyces cerevisiae (strain ATCC 204508 / S288c) (Baker's yeast)) (P32657 whole entry, the tested form may be a part): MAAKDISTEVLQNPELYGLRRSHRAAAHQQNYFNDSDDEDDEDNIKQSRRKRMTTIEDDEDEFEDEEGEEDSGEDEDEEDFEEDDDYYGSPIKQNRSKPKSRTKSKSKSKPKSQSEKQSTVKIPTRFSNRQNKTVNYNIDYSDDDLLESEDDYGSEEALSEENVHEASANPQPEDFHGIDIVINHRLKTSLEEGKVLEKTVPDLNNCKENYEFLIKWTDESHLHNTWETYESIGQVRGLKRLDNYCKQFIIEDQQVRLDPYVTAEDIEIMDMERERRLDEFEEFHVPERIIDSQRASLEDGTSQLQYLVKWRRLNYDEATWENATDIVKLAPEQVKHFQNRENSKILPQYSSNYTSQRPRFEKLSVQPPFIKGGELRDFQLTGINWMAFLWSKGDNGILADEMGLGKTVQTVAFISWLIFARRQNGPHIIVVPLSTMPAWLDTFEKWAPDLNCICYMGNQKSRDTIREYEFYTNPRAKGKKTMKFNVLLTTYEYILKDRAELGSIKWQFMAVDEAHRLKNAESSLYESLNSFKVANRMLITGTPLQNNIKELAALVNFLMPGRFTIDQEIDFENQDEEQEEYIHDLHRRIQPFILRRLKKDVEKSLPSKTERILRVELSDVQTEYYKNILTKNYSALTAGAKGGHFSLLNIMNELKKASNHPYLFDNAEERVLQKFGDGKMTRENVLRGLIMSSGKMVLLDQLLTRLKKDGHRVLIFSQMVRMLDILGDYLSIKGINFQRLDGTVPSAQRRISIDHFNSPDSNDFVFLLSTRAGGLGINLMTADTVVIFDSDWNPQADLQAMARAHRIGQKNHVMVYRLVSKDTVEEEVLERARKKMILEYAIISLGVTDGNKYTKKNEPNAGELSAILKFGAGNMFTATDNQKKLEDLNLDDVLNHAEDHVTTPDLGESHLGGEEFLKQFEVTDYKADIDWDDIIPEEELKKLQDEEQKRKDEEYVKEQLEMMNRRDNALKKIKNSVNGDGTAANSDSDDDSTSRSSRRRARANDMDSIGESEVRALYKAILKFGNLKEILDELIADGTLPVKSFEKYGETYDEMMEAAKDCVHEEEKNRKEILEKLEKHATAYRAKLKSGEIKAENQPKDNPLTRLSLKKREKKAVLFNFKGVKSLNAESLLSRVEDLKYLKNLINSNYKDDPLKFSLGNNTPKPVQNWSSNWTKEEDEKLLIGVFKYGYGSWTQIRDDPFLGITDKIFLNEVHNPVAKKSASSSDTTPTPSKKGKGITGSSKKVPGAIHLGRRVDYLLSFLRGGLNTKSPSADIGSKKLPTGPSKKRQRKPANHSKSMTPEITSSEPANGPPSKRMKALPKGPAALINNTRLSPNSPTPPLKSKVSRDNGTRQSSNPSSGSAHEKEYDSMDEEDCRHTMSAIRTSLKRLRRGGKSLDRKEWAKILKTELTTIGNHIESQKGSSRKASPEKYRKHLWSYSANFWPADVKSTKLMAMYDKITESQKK

Chain of Protein translocase subunit SecA (Escherichia coli (strain K12)) (P10408 whole entry): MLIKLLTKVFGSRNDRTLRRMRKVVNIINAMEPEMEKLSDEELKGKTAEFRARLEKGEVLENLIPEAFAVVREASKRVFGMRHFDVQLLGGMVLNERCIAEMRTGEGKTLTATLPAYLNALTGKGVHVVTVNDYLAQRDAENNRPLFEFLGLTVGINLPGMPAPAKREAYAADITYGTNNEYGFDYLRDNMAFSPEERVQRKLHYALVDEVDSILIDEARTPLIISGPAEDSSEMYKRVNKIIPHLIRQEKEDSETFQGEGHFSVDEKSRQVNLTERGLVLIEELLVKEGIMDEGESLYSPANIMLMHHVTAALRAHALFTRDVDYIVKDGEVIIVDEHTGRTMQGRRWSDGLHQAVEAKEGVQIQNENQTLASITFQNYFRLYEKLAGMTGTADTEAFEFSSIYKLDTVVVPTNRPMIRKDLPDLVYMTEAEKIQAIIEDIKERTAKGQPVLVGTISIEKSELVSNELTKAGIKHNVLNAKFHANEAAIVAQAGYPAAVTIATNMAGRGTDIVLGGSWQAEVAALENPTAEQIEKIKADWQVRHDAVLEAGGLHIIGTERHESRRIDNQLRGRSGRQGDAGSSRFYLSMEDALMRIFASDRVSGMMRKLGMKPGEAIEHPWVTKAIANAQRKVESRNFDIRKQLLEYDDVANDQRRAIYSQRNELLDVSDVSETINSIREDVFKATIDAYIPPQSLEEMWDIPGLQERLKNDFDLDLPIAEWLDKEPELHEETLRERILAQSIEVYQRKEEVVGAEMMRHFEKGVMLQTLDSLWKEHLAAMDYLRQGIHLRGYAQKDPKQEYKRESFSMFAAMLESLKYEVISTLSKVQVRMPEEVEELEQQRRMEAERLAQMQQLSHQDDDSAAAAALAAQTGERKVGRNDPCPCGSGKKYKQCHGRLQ
Chain of Sialic acid-binding Ig-like lectin 9 (Homo sapiens) (Q9Y336 whole entry): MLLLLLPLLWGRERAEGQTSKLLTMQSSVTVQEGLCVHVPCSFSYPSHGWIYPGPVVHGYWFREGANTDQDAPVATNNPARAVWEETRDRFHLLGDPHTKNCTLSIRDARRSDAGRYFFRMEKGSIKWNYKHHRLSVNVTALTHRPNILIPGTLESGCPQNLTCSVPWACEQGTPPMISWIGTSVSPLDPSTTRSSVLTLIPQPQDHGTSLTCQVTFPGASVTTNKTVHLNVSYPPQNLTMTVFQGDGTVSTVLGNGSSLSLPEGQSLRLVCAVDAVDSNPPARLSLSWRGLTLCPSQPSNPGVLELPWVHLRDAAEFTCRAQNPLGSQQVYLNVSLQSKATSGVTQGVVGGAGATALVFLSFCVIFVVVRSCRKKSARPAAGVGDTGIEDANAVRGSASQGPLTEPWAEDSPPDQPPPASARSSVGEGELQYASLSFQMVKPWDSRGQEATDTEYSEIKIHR

As for `COCC1COCCC12CCN(C(=O)CCc1ccccc1)CC2` (stereo unspecified), the Percent Effect in [1] was -7.38%; in test [2] it was 0%; in test [3], 1.05%; in test [4], -3.38%; in the test with Trypanosoma cruzi it was -2.73%; in test [5], 0%. Further, the Percent Effect in [6] is 4.65%; in the test listed under Homo sapiens, -6.87%; in test [7], 3.96%; in test [8], 3.66%; in [9] it was 6.04%.
Regarding `NC(=O)c1ccc(CN2CCCC(O)C2)cc1` (stereo unspecified), the Percent Effect in test [1] was -2.93%; in test [2], 13.5%; in test [3], -3.22%; in test [4], -5.21%; with Trypanosoma cruzi, 4.69%; in [5], 37.5%. The Percent Effect in test [6] was 17.2%; in the test filed under Homo sapiens, 0.641%; in test [7], 5.94%; in test [8] it was 15.8%; in test [9], -0.618%.
For the compound `CC(C)n1ccnc1C1CCCN(c2ccccn2)C1` (stereo unspecified), the Percent Effect in test [1] was -4.71%; in test [2], 5.33%; in test [3], -0.644%; in test [4], 4%; in the test with Trypanosoma cruzi, -2.43%; in [5], 0%. In addition, the Percent Effect was 18.7% in test [6]; 15.1% in the test listed under Homo sapiens; 3.83% in test [7]; 11.1% in test [8]; -7.89% in test [9].
As for `OC(CN1CCCCCCC1)c1ccc(F)cc1` (stereo unspecified), the Percent Effect was 0.984% in test [1]; 10.5% in test [2]; -3.76% in test [3]; -5.28% in test [4]; 7.33% with Trypanosoma cruzi; -1.15% in test [5]. The Percent Effect in [6] is 15.4%; in the test listed under Homo sapiens, 11.7%; in [7], 7.35%; in test [8] it was 19.5%; in [9], -11.6%.
For `CCC1=N[C@@]2(CC[C@@H]3CN(Cc4ccccc4F)C[C@@H]32)C(=O)N1CC`, the Percent Effect is -5.1% in [1]; 0% in test [2]; -2.64% in test [3]; -1.67% in test [4]; -1.17% in the test on Trypanosoma cruzi; 12.5% in [5]. For the same compound, the Percent Effect in [6] is 18.7%; in the test filed under Homo sapiens, 5.93%; in test [7] it was 12.9%; in [8], 18.3%; in test [9], -6.7%.
Take `Cc1c[nH]c(CN(C)c2nc(C3CCCC3)nc3c2cnn3C)n1`: the Percent Effect in test [1] is -3.47%; in [2], 1.39%; in [3], 3.98%; in test [4], -7.75%; with Trypanosoma cruzi it was -3.01%; in test [5], 2.21%. The Percent Effect in test [6] is 3.68%; in the test listed under Homo sapiens, -3.43%; in test [7] it was 0%; in test [8], 2.56%; in test [9] it was -2.96%.
Regarding `O=C(CCc1cc(O)no1)N1CCCC(COc2ccc(F)cc2)C1` (stereo unspecified), the Percent Effect was -4.75% in test [1]; 20.8% in test [2]; -16.4% in test [3]; 26.7% in test [4]; 3.6% in the test on Trypanosoma cruzi; 0.442% in [5]. The Percent Effect in test [6] was 14%; in the test filed under Homo sapiens, -9.73%; in [7] it was 5.26%; in test [8], 10.3%; in test [9], -11.2%.
On to `CCC(=O)N1CC[C@@H](c2ccc3ccccc3c2)[C@H](O)C1`, for which the Percent Effect in test [1] is -3.58%; in test [2], 8%; in [3], -2.44%; in test [4] it was 14.3%; in the test on Trypanosoma cruzi it was 5.94%; in test [5], 24%. The Percent Effect was 16.2% in [6]; 11.8% in the test listed under Homo sapiens; 4.92% in test [7]; 11.1% in [8]; -8.24% in test [9].
Take `CCC1=N[C@@]2(CC[C@@H]3CN(C(=O)NCC(C)C)C[C@@H]32)C(=O)N1CC(C)C`: the Percent Effect in test [1] was -3.96%; in test [2], 8%; in test [3], 0.0094%; in test [4], 5.84%; in the test with Trypanosoma cruzi, 4.25%; in test [5], -55%. Moreover, the Percent Effect is 12.8% in test [6]; 2.46% in the test listed under Homo sapiens; 8.33% in [7]; 10% in test [8]; -6.18% in test [9].
For `Cc1cc2n(n1)CC(CNC1CCN(Cc3ccccc3C)CC1)CN2` (stereo unspecified), the Percent Effect in [1] was -8.28%; in [2], 0%; in [3] it was -15.1%; in [4] it was 13.7%; in the test on Trypanosoma cruzi, 0.684%; in [5], -2.73%. Further, the Percent Effect in test [6] was 2.49%; in the test filed under Homo sapiens, 16.5%; in test [7], 4.3%; in test [8], 3.7%; in test [9], -2.06%.
As for `Cc1ccc(N2CCCC(NCc3cccc4c3OCCO4)C2)nn1` (stereo unspecified), the Percent Effect in test [1] was -2.62%; in test [2], 16.2%; in test [3], -11.3%; in test [4] it was 0.447%; in the test with Trypanosoma cruzi it was -1.23%; in [5] it was -2%. For the same compound, the Percent Effect in test [6] is 7.39%; in the test filed under Homo sapiens it was -7.93%; in test [7] it was 10.3%; in test [8], 18.5%; in test [9], -10.3%.
